Screening results as filed in PubChem.
FMDV antiviral = blocks foot and mouth disease virus; AID 1159524; Potency, µM (titrated, usually from 57.9 µM), actives largely listed as inhibitors; hit rate 1.2% among 410,000; FMDV antiviral cell-based qHTS; calls by dose curve; tested in HEK293T cells; note: read-out not given here; nearly all actives have a fitted effect of over 45% in size
Vaccinia Venus = inhibitors of vaccinia virus (Venus reporter). hit rate 0.46% among 330,000. Vaccinia virus Venus reporter expression, fluorescence. Potency, µM (titrated, usually from 36.5 µM), most hits filed as inhibitors. AID 720580; calls by dose curve; tested in A549 cells; note: nearly all actives have a fitted effect of over 30% in size
VACV mCherry inh = vaccinia inhibition (mCherry reporter) | Potency, µM (series often up to 36.5 µM), most hits filed as inhibitors | AID 720579 | hit rate 0.63% among 310,000 | Vaccinia virus mCherry reporter infection, fluorescence; calls by dose curve; tested in A549 cells; note: nearly all actives have a fitted effect of over 35% in size
MARV entry inh = inhibitors of Marburg virus binding or cell entry; Marburg virus pseudotyped entry inhibition, cell reporter; AID 540276; Potency, µM (doses to about 37.8 µM), hits mostly inhibitors; hit rate 1.8% among 300,000; calls by dose curve; tested in HEK293 cells
Lassa entry inh = inhibitors of Lassa virus binding or cell entry. Potency, µM (titrated, usually from 37.9 µM), actives largely listed as inhibitors. Lassa virus pseudotype entry inhibition, cell reporter. hit rate 1.2% among 300,000; calls by dose curve; tested in HEK293 cells; note: nearly all actives have a fitted effect of over 50% in size
Hits are given with their value; - = inactive; ? = inconclusive; . = not tested or not shown; ! = a repeat was not active. The list is not random: actives were taken first. Their share in the collection is about 3.2%.

SMILES | FMDV antiviral | Vaccinia Venus | VACV mCherry inh | MARV entry inh | Lassa entry inh
COc1c(C)cc(C(=O)C2CCCN(C(=O)c3ccc4[nH]ccc4c3)C2)cc1C (configuration not stated) | - | - | - | - | 4.5µM
CCC1CN(CCC(=O)N2CCCN(C(=O)c3ccco3)CC2)Cc2cc(OC)ccc2O1 (configuration not stated) | - | - | - | . | .
Cc1cccc(OC(=O)c2nc(SCc3ccccc3F)ncc2Cl)c1 | - | - | - | - | -
O=C(C1CCN(CCCc2ccccc2)CC1)N(CCc1ccccc1)Cc1ccccc1 | - | ? | ? | ? | 11µM
Cc1ccc(N=Nc2ccc(O)c3ncccc23)cc1 | - | ? | 12.6µM | ? | ?
CC1CCCN(c2ccc(C(=O)NCc3cccs3)cn2)C1 (configuration not stated) | . | - | - | - | 10µM
CCN1CCN(C(=O)c2cc(NC(=O)COC)cc3nc(-c4ccncc4)n(C)c23)CC1 | - | - | - | . | .
CN(C)CCNc1nc2sc3c(c2c(=O)n1Cc1ccccc1)CCCCC3 | - | - | - | 10µM | -
Nc1nc(N)c2cc([N+](=O)[O-])ccc2n1 | - | - | ? | - | -
CCCCCCN1C[C@H](O)[C@@H](n2cc(C3CC3)nn2)C[C@H]1c1ccccc1 | . | . | . | . | -
O=C(/C=C/c1ccc2c(c1)OCO2)Nc1nc(-c2ccc(F)cc2F)cs1 | . | . | . | - | -
O=C(c1ccccc1)c1ccc(OCC(O)CN2CCN(S(=O)(=O)N3CCCCC3)CC2)cc1 (configuration not stated) | 14µM | . | . | - | ?
CC(=O)Nc1ccc(NC(=O)c2ccc(OCc3c(C)noc3C)cc2)cc1 | - | - | - | - | -
Cc1ccc(NC(=O)CSc2nn(-c3ccc(Cl)cc3)c(=S)s2)cc1S(=O)(=O)N(C)C | ? | ? | ? | ? | 11.2µM
Cc1ccccc1Nc1oc(-c2ccccc2)nc1C=Cc1ccccc1 | . | . | . | - | .
CCSc1ncc(Cl)c(C(=O)Nc2ccc(S(=O)(=O)N(C)c3ccccc3)cc2)n1 | - | - | - | - | ?
O=C1C=CC(O)(c2cc(=O)c3c(O)cc(O)cc3o2)C=C1 | 18µM | ? | 11µM | ? | ?
COc1ccc(C(=O)N2CCC3(CCN(Cc4ccncc4)CC3)CC2)cc1 | - | . | . | . | .
CCCCCCC[C@@H](C/C=C/CCC(=O)N(C)C/C(=C/Cl)C/C(=C\C(=O)N1CC(OC)=CC1=O)OC)OC | ? | ? | 10µM | . | .
COc1ccc(/C=c2\[nH]c(=O)/c(=C/c3ccc(OC)c(OC)c3)[nH]c2=O)cc1OC | . | - | - | . | .
CCN1/C(=C/C=C/C=C/c2sc3ccccc3[n+]2CC)Sc2ccccc21 | . | - | - | 4.61µM | 1.84µM
CCC(C)C(=O)Nc1nc(-c2ccc3c(c2)NC(=O)CO3)cs1 (configuration not stated) | - | . | . | ? | -
Nc1ccc(C(=O)N/N=C\c2cc(N=Nc3cccc4ccccc34)ccc2O)cc1 | - | . | . | 16µM | ?
CCC(=O)Nc1cccc(NC(=S)NC(=O)c2ccccc2C)c1 | - | . | . | . | .
CC(=O)Nc1ccc(NC(=O)c2csc([C@@H]3C[C@H](O)[C@@H](CO)O3)n2)cc1 | - | - | - | . | .
SMILES | FMDV antiviral | Vaccinia Venus | VACV mCherry inh | MARV entry inh | Lassa entry inh
CCc1cccc2c(C(O)(c3c[nH]c4c(CC)cccc34)c3c[nH]c4c(CC)cccc34)c[nH]c12 | . | - | - | . | .
C#CCN(C)Cc1ccccc1 | - | - | - | ? | -
CCN1CCN(c2nc3c(c(=O)[nH]c(=O)n3C)n2CCSc2nc3ccccc3s2)CC1 | - | - | - | - | .
COc1ccc(OC)c([C@H]2C(C(=O)c3sc(C)nc3C)=C(O)C(=O)N2CCN2CCOCC2)c1 | . | . | . | - | .
CC(C)c1nnc(NC(=O)CCS(=O)(=O)c2nc(-c3cccs3)cc(C(F)(F)F)n2)s1 | 14.1µM | . | . | 13µM | ?
Oc1ccc(Br)cc1/C=N/NC(=S)NCCc1ccccc1 | - | - | 1µM | ? | -
COc1ccc(C(CCN2CCCCC2)c2c(OC)cc(OC)c3c(-c4ccccc4)cc(=O)oc23)cc1 (configuration not stated) | - | 14µM | - | . | .
CCCN(CC(=O)Nc1ccccc1C)C(=O)/C=C/c1ccc(S(=O)(=O)N2CCCCCC2)cc1 | - | - | - | 11µM | -
CC(C)(C)c1ccc(-n2nc(C#N)c(Cl)cc2=O)cc1 | 12.6µM | 10µM | ? | ? | ?
COC(=O)[C@]12CCCCC=C1N(Cc1cccc3ccccc13)C(=O)[C@H](CC(=O)NCCCN1CCCC1=O)C2 | - | - | - | . | .
Cc1ccc(NC(=O)C2CCCN(S(=O)(=O)c3cccc4cccnc34)C2)cc1Cl (configuration not stated) | ? | - | - | ? | ?
O=C(NCCn1cc(SCc2ccc(C(F)(F)F)cc2)c2ccccc21)c1ccccc1F | ? | - | - | - | -
CN(C)c1ccc(/C=N/N=C2/NC(=O)/C(=C/c3ccc([N+](=O)[O-])cc3)S2)cc1 | 8.91µM | - | - | ? | 2µM
CC(C)C1=C2OC(N)=C(C#N)C(C#N)=C2[C@H](C)CC1 | . | . | . | - | .
COCCN(C(=O)CSc1nnc(-c2ccc(C)c(C)c2)o1)c1c(N)n(CC(C)C)c(=O)[nH]c1=O | - | ? | ? | - | -
O=C(CC1CCCC1)Nc1ccc(Cl)c(S(=O)(=O)N2CCOCC2)c1 | 32µM | - | ? | ? | 2.8µM
COc1ccc2[nH]c3c(c2c1)CCN(C(=O)c1cccc(Cl)c1)C3c1ccc(F)cc1 (configuration not stated) | - | - | ? | 1µM | ?
Cc1cc2cc(CN(CCN(C)C)C(=S)NCc3ccco3)c(=O)[nH]c2cc1C | - | - | - | ? | -
CC(NC(=O)C1CCN(S(=O)(=O)c2cc([N+](=O)[O-])ccc2Cl)CC1)c1ccccc1 (configuration not stated) | - | - | - | ? | -
CCC(=O)N[C@@H]1c2ccccc2C2(CCN(Cc3[nH]c4c(Cl)cccc4c3C)CC2)[C@H]1OC | - | - | - | . | .
CCn1c(Sc2ccc([N+](=O)[O-])cn2)nnc1-c1ccco1 | ? | ? | 13µM | ? | ?
CCCCCc1cc(=O)oc2c(C(CCN3CCCC(C)C3)c3ccc(N(C)C)cc3)c(OC)cc(OC)c12 (configuration not stated) | - | ? | 11µM | . | .
CCOc1ccc(S(=O)(=O)/N=C(/c2ccccc2)N(C)C)cc1 | - | . | . | . | .
CCCCCCCC[n+]1c(C)n(-c2ccccc2)c2ccc(NC(C)=O)cc21 | ? | - | - | ? | 7.1µM
O=C1NN(C(=O)Nc2ccc(Br)cc2)C(c2ccccc2)C1c1ccccc1 (configuration not stated) | - | . | . | . | .
SMILES | FMDV antiviral | Vaccinia Venus | VACV mCherry inh | MARV entry inh | Lassa entry inh
C/C(=N/Nc1ccnc2cc(Cl)ccc12)c1ccc(O)cc1 | - | ? | ? | . | .
COc1ccc(C[C@H]2CN3C(=NC[C@@H]3Cc3ccc(O)cc3)N2C[C@H](C)NC(=O)c2ccc(C)c(Br)c2)cc1 | - | 12.6µM | ? | . | .
CC1=C(Nc2ccc(C(=O)O)cc2)C(=O)c2ccccc2C1=O | - | . | . | . | .
O=C(Nc1cccc(S(=O)(=O)C(F)F)c1)c1ccc(S(=O)(=O)N2CCCC2)cc1 | - | ? | - | ? | 5µM
O=C(C[C@H]1C(=O)N(c2ccc(Br)cc2)C[C@@H]1Cc1ccccc1)Nc1ccccc1 | - | - | - | . | 5µM
CCN(CC)C(C)CN1c2ccccc2Sc2ccccc21 (configuration not stated) | 28.2µM | ? | - | ? | -
CCCCOc1ccc(-c2nc(-c3cccnc3)no2)cc1 | - | - | . | ? | -
